# Shown is part of a subset that was picked to be rich in hits.
# PI4K2A inh – blocks human PI4K2A kinase activity. purified PI4K2A, ADP-Glo luminescence, 1 h; active compounds read low. activity change, negative = inhibition, % at 76.9 µM. 420,000 compounds, 0.13% hits. AID 1346378; in the data active = activity change below about -50%; inconclusive = mostly about -30% to -49%;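 note: -100% = wells without enzyme as full effect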
#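 In this quantitative HTS, ADP production by PI4K2A was quantified luminescently after 1 h at ambient temperature; 100 microM adenosine served as plate-quality control.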
# Pin1 inhibitor – human Pin1 inhibition | Q13526 | Pin1 FP peptide displacement, HiFluor488, 10 min | Potency, µM (top dose mostly 115 µM), without a hit: at the top dose activity, negative = inhibition, hits mostly inhibitors | 390,000 compounds, 0.009% hits | AID 504891; active = well fitted inhibition curve with a large enough effect in the polarisation, with a control signal flat, not every such curve was filed as active; inconclusive = small, poorly fitted or top-dose-only effect, or effect the other way, or a change in a side signal; inactive = no such curve, though single readings can be large or run the other way; the % refers to the polarisation; note: potency is the fitted concentration of half-maximal effect
# Target sequence (Q13526 whole entry, looked up): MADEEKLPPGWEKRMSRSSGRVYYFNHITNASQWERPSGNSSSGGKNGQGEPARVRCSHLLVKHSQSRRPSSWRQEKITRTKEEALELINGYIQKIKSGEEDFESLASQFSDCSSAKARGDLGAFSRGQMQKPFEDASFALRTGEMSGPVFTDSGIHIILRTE
# PI5P4Ka inh – inhibitors of human PI5P4K alpha; P48426; PI5P4Kalpha enzyme, ADP-Glo luminescence, 60 min; active compounds read low; max response, %; 330,000 compounds, 1.2% hits; active = max response of -50% or lower; inconclusive = between -30% and -50%; inactive = -30% or higher; note: value at the top dose of about 77 µM
#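 PI5P4Kalpha ADP-Glo assay; 5 microM ATP final; 60 min RT reaction; HEPES pH 7.4/EGTA/CHAPS, 5% DMSO; controls lacking substrate or enzyme; luminescent end-point.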
# PGK inhibitor – T. brucei PGK inhibition | AID 602233 | 380,000 compounds, 0.043% hits | PGK/GAPDH coupled, Kinase-Glo luminescence, 60 min | P07378 | Potency, µM (series often up to 57.5 µM), for the others: at the top dose activity change, negative = inhibition, most hits filed as inhibitors; note: potency is the fitted concentration of half-maximal effect; nearly all actives have a fitted effect of over 60% in size
# Target sequence (P07378 whole entry, looked up): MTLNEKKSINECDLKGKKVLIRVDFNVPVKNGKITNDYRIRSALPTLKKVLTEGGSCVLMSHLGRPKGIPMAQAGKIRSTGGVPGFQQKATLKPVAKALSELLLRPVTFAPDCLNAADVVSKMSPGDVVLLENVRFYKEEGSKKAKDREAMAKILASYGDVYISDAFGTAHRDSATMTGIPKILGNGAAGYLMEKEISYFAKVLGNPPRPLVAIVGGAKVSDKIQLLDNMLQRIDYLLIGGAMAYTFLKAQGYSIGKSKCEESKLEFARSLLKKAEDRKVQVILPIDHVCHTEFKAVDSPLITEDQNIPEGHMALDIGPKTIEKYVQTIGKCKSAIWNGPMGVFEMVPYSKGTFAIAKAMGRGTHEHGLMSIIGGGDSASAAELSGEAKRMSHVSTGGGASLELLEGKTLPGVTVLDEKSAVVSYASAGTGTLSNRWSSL
#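 Recombinant glycosomal PGK reaction used 1,3-bisphosphoglycerate generated in-well by GAPDH (100nM final) in 100mM TEA pH 7.6, 5mM MgCl2, 0.01% Tween-20. After 60 minutes at room temperature, ATP was read by Kinase-Glo Plus luminescence end-point.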
# Tb PFK block – T. brucei PFK enzyme inhibition; 330,000 compounds, 0.17% hits; T. brucei PFK, ADP-Glo luminescence; Potency, µM (top dose mostly 57.5 µM), for the others: at the top dose activity, negative = inhibition, hits mostly inhibitors; O15648;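 note: potency is the fitted concentration of half-maximal effect; 0% = uninhibited 1x PFK enzyme wells and -100% = no-enzyme wells; nearly all actives have a fitted effect of over 60% in size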
#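 PFK 1.25 nM, F6P 0.5 mM, ATP 0.1 mM, 0.1 M TEA pH 8.0, 5 mM MgCl2, 0.01% Tween20, 0.1% BSA; 45 min RT. ADP-Glo readout. qHTS titration up to 57 uM; curves fitted, compounds curve-classed.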
# An asterisk follows results filed as active; i = inactive; ? = inconclusive; / = not tested or not shown; [ ] = dose if it differs, or a comment. Unless noted, calls come from the whole dose curve; as a rule, active = well fitted curve in the direction sought with a large enough effect; inconclusive = small, poorly fitted or top-dose-only effect, or another doubt; inactive = no such curve, though single readings can be large; an effect the other way counts as inactive or inconclusive. Unless noted, % is set by controls: 0 for no effect and ±100 for the full control effect.
SMILES,PI4K2A inh,Pin1 inhibitor,PI5P4Ka inh,PGK inhibitor,Tb PFK block
CN(C)S(=O)(=O)c1cccc(NC(=S)NC(=O)c2ccco2)c1,7,0%,2,-8%,-1%
CCCCCCCCC(=O)c1c(OC)oc(C=O)cc1=O,-11,/,-84*,-1%,/
COc1ccc(/C=C2\SC(=S)N(CCC(=O)Nc3ccccc3C(=O)O)C2=O)cc1,0,-2%,-8,1%,1%
O=C(NC(=S)Nc1cccc(S(=O)(=O)NC2=NCCC2)c1)c1cc(-c2ccco2)nc2ccccc12,-18,?,-50*,6%,-2%
CC(C)OC(=O)C1=CNCC(C)(C)c2c1[nH]c1cc(F)ccc21,-2,/,/,/,/
O=C(O)c1c(-c2ccccc2)oc2ccc(O)cc12,2,-5%,5,4%,2%
CN1CCN(Nc2nn3c(=O)c4ccccc4nc3s2)CC1,/,1%,/,/,/
O=C(N/N=C1/CC2CCC1C2)c1cc2ccccc2cc1O (stereo not drawn),-1,?,-56*,i,-4%
O=c1[nH]sc2cc(Cl)ccc12,0,/,/,/,/
CN(C(=O)CNC(=O)c1ccccc1OCC(=O)Nc1ccc(I)cc1)c1ccccc1,-1,/,/,/,/
CCCCn1c(N)c(N(CCC(C)C)C(=O)c2cc(-c3ccco3)nc3ccccc23)c(=O)[nH]c1=O,-7,29%,-70*,0%,-24%
O=C(CCC(=O)c1cccs1)NNC(=O)c1ccccc1O,0,2%,-52*,-5%,-11%
O=C(O)CN1C(=O)/C(=C\c2cc([N+](=O)[O-])ccc2OCc2ccccc2Cl)SC1=S,-1,/,-72*,-15%,?
Cc1cccc2cc3c(nc12)SC(=NCC1CCCO1)N(Cc1ccco1)C3 (stereo not drawn),-12,?,-55*,3%,-1%
NC(=O)C1CCN(c2ncc(Br)s2)CC1,-8,?,/,/,/
O=[N+]([O-])c1cc(Cl)cc(/C=N/NC(=S)Nc2ccc(S(=O)(=O)N3CCOCC3)cc2)c1O,17,/,-85*,-6%,1%
O=C(Cn1sc2ccccc2c1=O)Nc1ccccc1,?,/,-82*,-1%,/
CCCCCCCCCCCCCCCCCCN(C)C,0,/,/,/,/
Cn1c(=O)[nH]c(=O)c2c1nc(Br)n2Cc1ccc(Cl)cc1,-2,/,-18,10%,/
O=C(CSc1nnc(SCc2ccccc2)s1)N/N=C/C=C\c1ccco1,-22,?,-82*,-24%,-13%
O=C1Nc2ccccc2SC(c2ccccc2)C1O (stereo not drawn),-13,/,-82*,-21%,-30%
C=CCOC(=O)C1=C(C)N=c2sc(=C3C(=O)N(CC(=O)O)c4ccccc43)c(=O)n2C1c1ccc(OC)cc1 (stereo not drawn),-29,/,/,/,/
CCN(CC)c1ccc(C(=O)O)cc1,-3,2%,7,1%,-4%
CCn1c2ccccc2c2cc(C=NNC(=O)CSc3nc4ccccc4c(=O)n3-c3ccccc3)ccc21,-1,/,/,/,/
N#Cc1nc(NCC(F)F)c2ncn(-c3cccc(Cl)c3)c2n1,/,14%,/,/,/
SMILES,PI4K2A inh,Pin1 inhibitor,PI5P4Ka inh,PGK inhibitor,Tb PFK block
CC(=O)c1ccc(-c2cnc3c(NC=O)cc(-c4ccc(N5CCN(C)CC5)cc4)cn23)cc1,-9,/,-51*,/,/
COc1ccc(/C=C(\C#N)C(=O)Nc2cccc3ncccc23)cc1OC,-1,8%,-1,-9%,3%
COCc1cc(/C=N\NC(=O)Cc2ccc(OC)cc2)ccc1OC,3,-3%,3,-1%,-10%
CN1CCN(C(c2ccc(F)cc2)c2ccc3cccnc3c2O)CC1 (stereo not drawn),1,2%,-7,-9%,/
CC(=O)/C(N=Nc1ccc(C(=O)O)cc1[N+](=O)[O-])=C(\C)O,-12,4%,-73*,-27%,-17%
Cc1cccc(NC(=O)Nc2c(-c3ccc(C(F)(F)F)cc3)nc3ncccn23)c1,6,/,/,/,/
CN(C)c1ccc(/C=N\NC(=O)c2cccc(S(=O)(=O)N(C)C)c2)cc1,-4,/,/,/,/
COc1cccc(/C=N/Nc2nccnc2Cl)c1O,-60*,0%,-20,?,-21%
O=C1OC(c2ccc3ccccc3c2O)(c2ccc3ccccc3c2O)c2ccccc21,4,?,-79*,-6%,/
COc1cc(/C=N/Nc2nc3ccccc3s2)cc([N+](=O)[O-])c1O,-5,/,-51*,?,1%
CSc1ccc(/C=C/C(=O)Nc2ccccc2)cc1,-52*,2%,-14,?,-9%
O=c1c2cc(F)ccc2sn1-c1ccccc1Cl,-5,/,-84*,-14%,/
Fc1cc(F)cc(Nc2nc(NC3CCCC3)nc(C3CO3)n2)c1 (stereo not drawn),/,3%,/,/,/
CCOC(=O)[C@]12CCCC=C1N(Cc1ccc(OC)cc1)C(=O)[C@@H]2CC(=O)N1CCN(C(=O)c2ccco2)CC1,-3,/,/,/,/
O=C(OCCN1CCN(C2CN(Cc3cn(Cc4ccc([N+](=O)[O-])cc4)nn3)S(=O)(=O)C2)CC1)c1cc2ccccc2o1 (stereo not drawn),1,/,/,/,/
COc1cc(C=NNC(=O)c2ccccc2NS(=O)(=O)c2cccs2)cc(OC)c1O,-3,-12%,6,-1%,0%
COc1ccc(CN2C(=O)c3ccc(C(=O)O)cc3C2=O)cc1,3,1%,-63*,-1%,1%
CCCN1C(=O)c2ccc(C(=O)Nc3cc(C)ccc3O)cc2C1=O,-56*,7%,-8,-18%,2%
CCOc1ccc(C2C(C#N)=C(N)SC(N)=C2C#N)cc1OCC,-5,?,-51*,4%,-1%
COc1ccc(-n2c(SCC(=O)NCCCSC)nnc2-c2ccncc2)cc1,-5,/,/,/,/
COc1cccc(NC(=O)CN(C)C(=O)c2cc3c(s2)CCC(C)C3)c1 (stereo not drawn),0,-1%,5,-10%,7%
CCOC(=O)c1sc(NC(=O)C(C)C)c(C#N)c1C,-6,74%,-68*,-13%,0%
C#CCOc1c(/C=C\c2nc(O)c([N+](=O)[O-])c(=O)[nH]2)cc(Br)cc1OC,-17,?,-68*,4%,-2%
CN1CC=C(c2ccccc2)N(c2ccc(Cl)cc2)C1=O,5,/,/,/,/
CCCc1nc2oc3ccccc3c(=O)c2c(=O)n1-c1ccc(C)cc1,8,5%,-14,-6%,2%
COc1cc(/C=N/NC(=O)c2ccc(NS(=O)(=O)c3cccs3)cc2)cc(OC)c1O,-2,0%,-60*,-10%,20%
O=C(NNc1cc(Br)c(O)c(Br)c1)c1ccccc1,-9,-2%,-91*,-3%,-2%
COC(=O)c1ccc(C)c(NC(=O)CSc2sc3c(O)cc(=O)[nH]c3c2C#N)c1,-18,19%,-64*,-25%,3%
